Screening results: PubChem, National Center for Advancing Translational Sciences (NCATS)
Cycloheximide cs: counter-screen for Shiga toxin inhibitors: cycloheximide protein synthesis inhibition; max response, %; cell reporter, cycloheximide protein synthesis inhibition counterscreen; AID 2314; actives 12% (n = 300,000); in the data active means max response mostly above about 13%, no sharp cut-off; inactive means mostly below about 14%; further: read at 38.3 µM for the half of the compounds with a filed dose
Pf growth 96h: P. falciparum growth inhibition at 96 hours; P. falciparum luciferase reporter growth, 96 h; Potency, µM (highest dose often 28.7 µM), most hits filed as inhibitors; actives 6.9% (n = 320,000); active means well fitted inhibition curve with a large enough effect; inconclusive means small, poorly fitted or top-dose-only effect, or another doubt; inactive means no such curve, though single readings can be large or run the other way
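Delayed-death screen, second-generation endpoint: infected erythrocytes, 2% hematocrit, 0.05% parasitemia final; 96 hours at 37 C, 5% CO2; luciferase detection reagent; luminescence decrease equals reduced growth.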
SARS PLpro yeast: blocks SARS-CoV papain-like protease in a yeast assay; AID 485353; S. cerevisiae expressing SARS-CoV PLpro, growth rescue; actives 0.19% (n = 330,000); Potency, µM (titrated, usually from 32.9 µM), hits mostly activators; further: nearly all actives have a fitted effect of over 55% in size
Shiga inhibitor: blocks Shiga toxin action in Vero cells | actives 9.2% (n = 290,000) | Vero cells, Shiga toxin protein synthesis inhibition reporter | inhibition, % at 38.7 µM; in the data active means inhibition mostly above about 28%, no sharp cut-off; inactive means mostly below about 43%
Pf growth 48h: P. falciparum growth inhibition at 48 hours (one generation); P. falciparum luciferase growth in erythrocytes, 48 h; Potency, µM (series often up to 28.7 µM), most hits filed as inhibitors; actives 5.9% (n = 310,000); active means well fitted inhibition curve with a large enough effect; inconclusive means small, poorly fitted or top-dose-only effect, or another doubt; inactive means no such curve, though single readings can be large or run the other way
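Luminescence readout; reporter = integrated firefly luciferase in P. falciparum. RBC culture at 2% hematocrit, 0.1% parasitemia final, 37 C/5% CO2; decreased signal taken as growth inhibition.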
NS1 function inh: influenza NS1 inhibition; actives 0.4% (n = 270,000); Potency, µM (doses to about 46.1 µM); further: actives are rising curves; nearly all actives have a fitted effect of over 50% in size
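In this qHTS, NS1 from influenza A is expressed in budding yeast, where it slows growth. Cells are switched from glucose to 2% galactose medium (pH 6.0, -URA), treated with compound, and growth recovery is read at OD600.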
Of the large screens only hits and unclear results are named; the others gave an inactive call. Most compounds without a hit are left out; they make up all but 21% or so of the library. Unless noted, the call rests on the fitted dose curve.

CCC(=O)Nc1nnc(SCC(=O)Nc2ccc3c(c2)OCO3)s1	none
Cn1c(SCC(=O)N/N=C/C=C/c2ccccc2[N+](=O)[O-])nc2ccccc21	none
N#CCCN(C(=O)COC(=O)c1cc(=O)[nH]c2ccccc12)c1ccccc1	none (no result: Cycloheximide cs, Pf growth 96h, Shiga inhibitor, Pf growth 48h, NS1 function inh)
C/C(=N/Oc1nc(C)cc(C)n1)c1ccc(Br)cc1	none (no result: Pf growth 48h)
COC(=O)c1c(NC(=O)c2ccccc2)sc(C(=O)c2ccccc2)c1C	Pf growth 96h 9.3µM, Pf growth 48h inconclusive
CC(C)N1CCN(Cc2cc3ccccc3[nH]2)CC1CCO (stereo not drawn)	none
CCCCCn1c(CNC(=O)c2cccs2)nc2ccccc21	Pf growth 96h 0.59µM, Pf growth 48h inconclusive
Cn1cc(CCNC(=O)CCc2nnc(CCCCc3ccccc3)o2)cn1	none
CCC1SC2=NC(C)=C(C(=O)OCC(C)C)C(/C=C/c3ccccc3OC)N2C1=O (stereo not drawn)	Pf growth 96h 12µM, Pf growth 48h inconclusive
CCOC(=O)C[n+]1ccc2c([nH]c3ccccc32)c1C	Pf growth 96h 10µM (no result: Shiga inhibitor)
Cc1nc2sccc2c(=O)n1-c1cccc(Cl)c1	none
CCCCN(C(=O)C1CC(=O)N(c2ccc(C)cc2)C1)c1c(N)n(CCC)c(=O)[nH]c1=O (stereo not drawn)	none (no result: Cycloheximide cs, Shiga inhibitor, NS1 function inh)
CC1(C)Cc2nc(-c3ccccc3)nc(SCC(O)CO)c2CO1 (stereo not drawn)	Pf growth 96h 10µM, NS1 function inh inconclusive
Cc1c(NC(=O)c2ccccc2)c(=O)n(-c2ccccc2)n1C	Pf growth 96h 10.4µM
O=C(CSc1nnc(C2CC2)n1-c1ccccc1)N1CCNC1=O	none (no result: Cycloheximide cs, Shiga inhibitor, NS1 function inh)
C=CCNC(=O)c1c[nH]c2ccc(S(=O)(=O)N(C)c3ccc(OCC)cc3)cc2c1=O	Pf growth 48h inconclusive
Cc1ccc2oc(=O)c3cc(C(=O)NCCCN4CC(C)CC(C)C4)sc3c2c1 (stereo not drawn)	Pf growth 48h 2.08µM
Cc1ccc(-c2cc(C(=O)N3CCOCC3)c3ccccc3n2)cc1	Pf growth 48h inconclusive (no result: Pf growth 96h)
COc1ccccc1/C=N\N=C(\N)c1ccccn1	Cycloheximide cs 55, Shiga inhibitor 89
Cc1ccc(N2C(=O)NC(NC(=O)C(C)(C)C)(C(F)(F)F)C2=O)cc1 (stereo not drawn)	none
O=C(CCl)N1CCN(S(=O)(=O)Cc2ccccc2)CC1	Pf growth 96h 13µM, Pf growth 48h inconclusive (no result: Cycloheximide cs, Shiga inhibitor, NS1 function inh)
COCC(=O)N[C@@H]1c2cc(OC)c(OC)cc2C[C@H]1OCc1ccccc1	none (no result: Cycloheximide cs, Pf growth 96h, Shiga inhibitor, Pf growth 48h, NS1 function inh)
O=C(c1ccc([N+](=O)[O-])cc1[N+](=O)[O-])N1CCN(C(=O)C2CCCO2)CC1 (stereo not drawn)	Pf growth 96h inconclusive (no result: Cycloheximide cs, Shiga inhibitor, NS1 function inh)
COc1cc(CCC(=O)Nc2ccc(C)c(S(=O)(=O)N3CCCCCC3)c2)cc(OC)c1OC	Pf growth 96h 10µM, Pf growth 48h 12µM (no result: Cycloheximide cs, Shiga inhibitor, NS1 function inh)
COc1ccc(CCNC(=O)c2ccc(CNS(=O)(=O)c3ccc(C(C)(C)C)cc3)cc2)cc1OC	Pf growth 96h 13µM, Pf growth 48h inconclusive
Cc1ccc(-c2ccc(CCC(=O)O)o2)cc1	Cycloheximide cs 38, Shiga inhibitor 45
Nc1c(-c2ccccc2)cnc2cc(-c3ccccc3)nn12	Cycloheximide cs 23.9, Pf growth 96h inconclusive, Shiga inhibitor 35.7 (no result: NS1 function inh)
C=CCN1C(=O)/C(=C\C(C)=C\c2ccccc2)SC1=S	none (no result: Shiga inhibitor)
C[C@@H]1C(=O)OC[C@H]1NC(=O)OCc1ccccc1	Pf growth 48h inconclusive (no result: Cycloheximide cs, Shiga inhibitor, NS1 function inh)
CC(C)(C)OC(=O)C[C@@H]1C/C=C\C[C@@H](CC(=O)N(CCO)Cc2ccccc2)C(=O)N[C@@H](c2ccccc2)COC1=O	none (no result: Cycloheximide cs, Pf growth 96h, Shiga inhibitor, Pf growth 48h, NS1 function inh)
O=C(O)CCC(=O)Nc1nc2nccc(-c3ccccc3)n2n1	none
Cc1cc(C)c2c3c(oc2n1)C(=O)N(c1cccc(Cl)c1)CC(=O)N3	none
CCCC1CCC(C(=O)Nn2cnc3ccccc3c2=O)CC1 (stereo not drawn)	Pf growth 96h 2.1µM
COCCCC1CCN(C(=O)c2cc(COc3cc(C)ccc3C)on2)CC1	Cycloheximide cs 56, Pf growth 96h inconclusive, Shiga inhibitor 162 (no result: SARS PLpro yeast)
CCn1c2ccccc2c2cc(N)ccc21	Pf growth 96h 12µM, Pf growth 48h inconclusive, NS1 function inh inconclusive
COc1cc(SC)ccc1C(=O)NCC1CCCO1 (stereo not drawn)	Cycloheximide cs 24 (no result: Pf growth 96h)
Cc1cc(C)n(C(=O)CCCn2cc([N+](=O)[O-])cn2)n1	Pf growth 96h inconclusive (no result: NS1 function inh)
Clc1cc2nc3ccccn3c2cc1Cl	Cycloheximide cs 19.8, Shiga inhibitor 67.7
O=C(Nc1ccc2nn(-c3ccccc3)nc2c1)c1ccc2c(c1)OCCO2	none
O=C(COC(=O)c1ccccc1F)Nc1cccnc1Cl	none
O=C(Nc1nc2ccccc2[nH]1)c1ccc(OC(F)F)cc1	Cycloheximide cs 19, Shiga inhibitor 59
COc1ccc(C2/C(=C(/O)c3ccc4c(c3)CC(C)O4)C(=O)C(=O)N2CCN2CCOCC2)cc1 (stereo not drawn)	none
O=C(Nc1ccnn1C1CCN(C(=O)CCc2ccc(F)cc2)CC1)C1CCOC1 (stereo not drawn)	Cycloheximide cs 20, Pf growth 48h inconclusive
CCOc1ccc(/C=C/C(=O)c2ccccc2)cc1	Cycloheximide cs 31
COC(=O)CSc1nc(-c2ccc(F)cc2)cc(C(F)(F)F)n1	none
COc1cnc(-c2ccccc2)nc1Oc1ccc(C(C)(C)C)cc1	Pf growth 96h inconclusive, Pf growth 48h inconclusive
CC(C)c1ccccc1NC(=S)NCCCn1ccnc1	none (no result: NS1 function inh)
O=C(Cc1ccc([N+](=O)[O-])cc1)Nc1ccc(O)cc1C(=O)O	Pf growth 96h 5.2µM
O=C(N/C(=C\c1ccco1)C(=O)N1CCCC1)c1ccccc1	none
O=C(Cn1nnc2ccccc21)c1cccc([N+](=O)[O-])c1	Pf growth 96h inconclusive
O=C(Nc1nc(-c2ccccc2)cs1)C1c2ccccc2Oc2ccccc21	Pf growth 96h 10µM, Pf growth 48h 12µM
CCc1nc(NCc2ccccc2)c(C#N)c2c1CCCC2	Pf growth 96h inconclusive, Pf growth 48h 10µM
C=CCNC(=O)CSc1nnc(-c2ccncc2)n1CCc1ccccc1	Pf growth 96h 12µM
CSc1ncc(C(=O)Nc2ccc(C(C)=O)cc2)c(C)n1	Cycloheximide cs 35, Pf growth 96h 2.6µM, Shiga inhibitor 80, Pf growth 48h inconclusive
CCN1CC(CN(C)Cc2nc(-c3cccs3)no2)CC1=O (stereo not drawn)	Pf growth 96h 12µM
